Results filed as inconclusive are left out. Active and inactive are the calls of the source. Unless noted, the call rests on the fitted dose curve; in most records, active means well fitted curve in the direction sought with a large enough effect in the repeat runs; inconclusive means weak or mixed curves; inactive means no such curve, though single readings can be large; an effect the other way counts as inactive or inconclusive.
Experiments:
[1] = target: Progesterone receptor (Homo sapiens) (UniProt P06401); test: qHTS assay to identify small molecule agonists of the progesterone receptor (PR) signaling pathway (AID 1346784; calls by dose curve; further: nearly all actives have a fitted effect of over 30% in size)
Chain of Progesterone receptor (Homo sapiens) (P06401 whole entry, looked up): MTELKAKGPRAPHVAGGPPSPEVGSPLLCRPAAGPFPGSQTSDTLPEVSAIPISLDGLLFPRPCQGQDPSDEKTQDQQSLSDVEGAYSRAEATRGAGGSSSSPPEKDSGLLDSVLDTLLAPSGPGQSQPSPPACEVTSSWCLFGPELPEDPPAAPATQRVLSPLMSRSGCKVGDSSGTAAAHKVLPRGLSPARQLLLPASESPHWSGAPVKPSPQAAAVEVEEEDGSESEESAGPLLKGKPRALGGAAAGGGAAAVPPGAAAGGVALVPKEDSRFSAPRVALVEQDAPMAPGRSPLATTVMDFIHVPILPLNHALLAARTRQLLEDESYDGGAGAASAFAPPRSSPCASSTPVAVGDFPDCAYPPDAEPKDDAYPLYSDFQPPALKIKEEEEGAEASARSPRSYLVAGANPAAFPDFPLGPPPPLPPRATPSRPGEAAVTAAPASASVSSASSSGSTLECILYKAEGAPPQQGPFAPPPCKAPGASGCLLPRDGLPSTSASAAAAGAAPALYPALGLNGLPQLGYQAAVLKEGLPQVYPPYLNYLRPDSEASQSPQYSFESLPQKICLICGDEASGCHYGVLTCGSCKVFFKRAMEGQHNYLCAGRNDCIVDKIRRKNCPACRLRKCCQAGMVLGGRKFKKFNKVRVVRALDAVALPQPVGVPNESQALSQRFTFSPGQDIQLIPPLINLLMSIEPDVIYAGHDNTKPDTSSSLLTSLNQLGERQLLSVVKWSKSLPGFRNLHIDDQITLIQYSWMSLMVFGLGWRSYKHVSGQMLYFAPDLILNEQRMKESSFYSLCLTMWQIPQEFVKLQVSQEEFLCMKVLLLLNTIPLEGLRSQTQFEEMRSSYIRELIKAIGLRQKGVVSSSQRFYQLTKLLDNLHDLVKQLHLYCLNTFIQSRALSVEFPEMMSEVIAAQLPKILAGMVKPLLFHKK
How it was run: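 PR-UAS-bla HEK 293T cells (beta-lactamase reporter under UAS) in 2% charcoal-stripped FBS, dosed with 23 nL compound after 6 hr, incubated 16hr at 37C. LiveBLAzer B/G FRET substrate added, fluorescence read after 2 hours.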

[2] = target: Progesterone receptor (Homo sapiens) (UniProt P06401); test: qHTS assay to identify small molecule antagonists of the progesterone receptor (PR) signaling pathway (AID 1346795; active means well fitted inhibition curve with a large enough effect in the signal ratio in the repeat runs, not every such curve was filed as active; the % refers to the signal ratio)
How it was run: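 PR-UAS-bla HEK293T cells with beta-lactamase reporter under UAS control, in 2% charcoal-stripped FBS, treated with compounds plus 1 nM promegestone (R5020, final) for 16 hr at 37C. Read-out: FRET beta-lactamase substrate fluorescence after 2 hr at room temperature.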

[3] = qHTS assay to identify small molecule antagonists of the progesterone receptor (PR) signaling pathway - cell viability counter screen (AID 1346798); further: series mostly up to about 92 µM; nearly all actives have a fitted effect of over 50% in size
How it was run: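 PR-UAS-bla HEK293T cells, 3,000/well in 2% charcoal-stripped FBS medium, dosed with compounds plus R5020 agonist and incubated 16 h at 37C. Viability then measured in the same wells by CellTiter-Glo luminescence after 30 min at RT.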

[4] = qHTS assay to identify small molecule agonists of the progesterone receptor (PR) signaling pathway - cell viability counter screen (AID 1346799; calls by dose curve; further: nearly all actives have a fitted effect of over 45% in size)
How it was run: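 Counter screen in the PR-UAS-bla HEK293T wells (2% charcoal-stripped FBS, 16 h compound exposure at 37 C) after the bla read. CellTiter-Glo added, 30 min at room temperature, luminescence read as cell viability.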

[5] = qHTS assay to identify small molecule agonists of the TGF-beta/Smad signaling pathway - cell viability counter screen (AID 1346829); further: top concentration of the series differs between compounds; nearly all actives have a fitted effect of over 45% in size
How it was run: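 Compound-treated SBE-bla HEK 293T cells (5 hr, 37 C) were assessed for viability with CellTiter-Glo in parallel with the reporter read.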

[6] = qHTS assay to identify small molecule agonists of the TGF-beta/Smad signaling pathway (AID 1346859; active means well fitted activation curve with a large enough effect in the signal ratio in the repeat runs, not every such curve was filed as active; the % refers to the signal ratio; further: series mostly up to about 77 µM)
How it was run: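 SBE-bla HEK293T cells plated overnight, then compound exposure for 5 h at 37 C. Beta-lactamase reporter read with LiveBLAzer B/G FRET substrate after 2 h at room temperature, fluorescence at 405 nm excitation, 460/530 nm emission.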

[7] = target: Thyrotropin-releasing hormone receptor (Homo sapiens) (UniProt P34981); test: qHTS assay to identify small molecule antagonists of the thyrotropin-releasing hormone receptor (TRHR) signaling pathway (AID 1346877; active means well fitted inhibition curve with a large enough effect in the repeat runs, not every such curve was filed as active; further: series mostly up to about 51 µM)
Chain of Thyrotropin-releasing hormone receptor (Homo sapiens) (P34981 whole entry, looked up): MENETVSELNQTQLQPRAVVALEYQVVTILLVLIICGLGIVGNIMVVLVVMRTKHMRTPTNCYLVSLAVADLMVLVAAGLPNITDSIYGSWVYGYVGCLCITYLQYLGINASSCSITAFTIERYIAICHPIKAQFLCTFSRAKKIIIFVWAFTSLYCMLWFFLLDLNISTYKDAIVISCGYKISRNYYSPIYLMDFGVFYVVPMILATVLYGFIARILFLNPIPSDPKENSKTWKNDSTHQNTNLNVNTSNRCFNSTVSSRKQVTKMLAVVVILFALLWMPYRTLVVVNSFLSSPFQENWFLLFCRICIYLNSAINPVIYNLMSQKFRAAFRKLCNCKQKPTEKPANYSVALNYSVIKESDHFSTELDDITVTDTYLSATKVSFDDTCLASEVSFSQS
How it was run: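 Kinetic fluorescence (3 min, 1 s resolution) following stimulation with TRH at 1 nM final; HEK293 cells bearing human TRHR; 5 min compound preincubation at RT; concentration-response over 15 points, triplicates.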

[8] = target: Thyrotropin-releasing hormone receptor (Homo sapiens) (UniProt P34981); test: qHTS assay to identify small molecule agonists of the thyrotropin-releasing hormone receptor (TRHR) signaling pathway (AID 1346891; calls by dose curve; further: series mostly up to about 58 µM)
How it was run: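 HEK293 cells expressing TRHR plated 18 h at 37 C/5% CO2, calcium dye-loaded 2 h at 37 C, then compound added (agonist mode); kinetic calcium fluorescence read 3 min at 1 s intervals; 15 concentrations in triplicate.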

[9] = Human pregnane X receptor (PXR) small molecule agonists, qHTS cell viability counter screen (AID 1346977); further: nearly all actives have a fitted effect of over 50% in size
How it was run: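 PXR-Luc HepG2 cells (2,000/well, 5% charcoal-stripped FBS) preincubated 5 hr, then exposed to compounds 24 hr at 37 C. Viability read in the same wells by CellTiter-Fluor fluorescence, reagent added at 23 hr, 1 hr incubation.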

[10] = qHTS assay to identify small molecule antagonists of the TGF-beta/Smad signaling pathway - cell viability counter screen (AID 1346824); further: nearly all actives have a fitted effect of over 50% in size
How it was run: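 SBE-bla HEK 293T cells were plated overnight at 37 C, then given compounds in DMSO plus TGF-beta1 (added as 0.25 ng/mL solution) for 5 hr. After the bla read, CellTiter-Glo was added to the same wells and luminescence read after 30 min at room temperature.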

Measured: Potency

ClC(Cl)Br
not listed: [10]
inactive: all other assays above

COc1cc(OC)nc(NC(=O)NS(=O)(=O)c2ncccc2OCC(F)(F)F)n1
not listed: [7] | [8]
inactive: all other assays above

Cc1coc2c1CCC(C)C2 (centres undefined)
not listed: [7] | [8]
inactive: all other assays above

Oc1c(Cl)cccc1Cl
not listed: [10]
inactive: all other assays above

O=C(O)c1ccc2[nH]cc(CCCCN3CC=C(c4ccccc4)CC3)c2c1
not listed: [7] | [8]
inactive: all other assays above

CNC(=O)Oc1ccccc1C1OCCO1
not listed: [4]
inactive: all other assays above

Cc1cnc[nH]1
not listed: [10]
inactive: all other assays above

c1ccc(N2CCNCC2)cc1
not listed: [4] | [7]
inactive: all other assays above

COC(=O)c1ccccc1S(=O)(=O)NC(=O)N(C)c1nc(C)nc(OC)n1
not listed: [7] | [10]
inactive: all other assays above

ClC(Cl)C(Cl)Cl
not listed: [7] | [8]
inactive: all other assays above

ClCC(Cl)(Cl)Cl
not listed: [6] | [7] | [8]
inactive: all other assays above

O=[N+]([O-])c1cccc2cccnc12
not listed: [10]
inactive: all other assays above

COC(=O)COc1ccc(Cl)cc1Cl
not listed: [6]
inactive: all other assays above

O=C(Cc1ccccc1)OCc1ccccc1
not listed: [7] | [8] | [10]
inactive: all other assays above

COC(=O)c1ccccc1S(=O)(=O)NC(=O)Nc1nc(C)cc(C)n1
not listed: [10]
inactive: all other assays above

OC(c1ccccc1)(c1ccccc1)C1CCNCC1
not listed: [10]
inactive: all other assays above

CCCCN(CCCCO)N=O
not listed: [10]
inactive: all other assays above

CN(C)CCc1ccc(O)cc1
not listed: [10]
inactive: all other assays above

CC(=O)CCc1ccc2c(c1)OCO2
not listed: [4]
inactive: all other assays above

C[C@]12CC[C@H]3[C@@H](CC=C4C[C@@H](O)CC[C@@]43C)[C@@H]1CC[C@@H]2O
not listed: [7] | [8]
inactive: all other assays above

CC(C(O)c1ccccc1)N(C)C/C=C/c1ccccc1 (centres undefined)
inactive: [1] | [2] | [3] | [4] | [5] | [6]

COc1cc(OC)nc(Oc2cccc(Oc3nc(OC)cc(OC)n3)c2C(=O)O)n1
not listed: [4]
inactive: all other assays above

ClCCOCOCCCl
not listed: [7] | [10]
inactive: all other assays above

CC(C)CC(N(C)C)C1(c2ccc(Cl)cc2)CCC1 (centres undefined)
not listed: [4]
inactive: all other assays above

O=[N+]([O-])c1ccc(CBr)cc1
not listed: [4]
inactive: all other assays above

O=C1OC(=O)C2C1C1(Cl)C(Cl)=C(Cl)C2(Cl)C1(Cl)Cl (centres undefined)
not listed: [10]
inactive: all other assays above

O=[N+]([O-])c1cc(Cl)c(Cl)c(Cl)c1
not listed: [10]
inactive: all other assays above

COc1cc(OC)nc(NC(=O)NS(=O)(=O)c2ncccc2C(=O)N(C)C)n1
not listed: [10]
inactive: all other assays above

COc1cc(C[C@@H](C)N)c(OC)cc1C
not listed: [4] | [7] | [9]
inactive: all other assays above
